# IL-1B inflam inh – qHTS for Inhibitors of Inflammasome Signaling: IL-1-beta AlphaLISA Primary Screen; THP-1 LPS/ATP IL-1B secretion, AlphaLISA, 16 h; stronger effect = lower value; activity change, % at 57.5 µM; 4.7% of 360,000 active; AID 743279, 2014; in the data active means activity change below about -50%; inconclusive means mostly about -30% to -49%; further: on the % scale 0 is the no-effect control and ±100 the full control effect
#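 THP-1 cells pretreated 1 hr with compounds (up to 57.5 uM final), then stimulated with LPS (250 ng/mL final) plus ATP (1.25 mM final); secreted IL-1B measured by AlphaLISA after 16 hr, decreased signal indicating inhibition.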
# TDP1 cell CPT – qHTS for Inhibitors of human tyrosyl-DNA phosphodiesterase 1 (TDP1): qHTS in cells in presence of CPT; chicken DT40 Tdp1-/-;hTDP1 cells + 20 nM CPT, ATP luminescence, 48 h; Potency, µM (doses to about 46.2 µM), without a hit: top-dose activity change, negative = growth inhibition, actives largely listed as inhibitors; 12% of 420,000 active; AID 686979, 2013; further: potency means the concentration at half of the fitted maximal effect; on the % scale 0 is the no-effect control and ±100 the full control effect; nearly all actives have a fitted effect of over 55% in size
#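 Chicken DT40 Tdp1-/- cells complemented with human TDP1, 400 cells/well, exposed to compounds plus 20 nM camptothecin for at least 48 h at 37 C; viability read as ATP content by CellTiter-Glo luminescence.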
# TDP1 cell noCPT – qHTS for Inhibitors of human tyrosyl-DNA phosphodiesterase 1 (TDP1): qHTS in cells in absence of CPT; Potency, µM (doses to about 46.2 µM), for the others: at the highest dose activity change, negative = growth inhibition, actives largely listed as inhibitors; 15% of 420,000 active; DT40 Tdp1-/- hTDP1 cells, no CPT, ATP luminescence, 48 h; further: potency means the concentration at half of the fitted maximal effect; on the % scale 0 is the no-effect control and ±100 the full control effect; nearly all actives have a fitted effect of over 55% in size
#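 Camptothecin absent (DMSO only). Human TDP1-complemented DT40 knockout cells, 400 cells/well, 37 °C for minimum 48 hr; ATP measured via CellTiter-Glo, 30 min dark incubation, luminescence.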
# TGFb inhibitor – qHTS for Inhibitors of TGF-b. HepG2 CAGA-GFP TGF-b/SMAD3 reporter, GFP fluorescence, 18 h; TGF-beta stimulated, 500 pg/mL final. Potency, µM (highest dose often 46.1 µM), inactives show at the top dose activity, negative = inhibition, most hits filed as inhibitors. 1.2% of 410,000 active. AID 588855, 2011; further: potency means the concentration at half of the fitted maximal effect; on the % scale 0 is the no-effect control and ±100 the full control effect; nearly all actives have a fitted effect of over 65% in size
#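 Inhibition of TGF-beta-driven CAGA-GFP reporter expression in HEPG2 cells is measured by cellular GFP fluorescence after 18 h stimulation with 500 pg/mL recombinant TGF-beta in 1% FBS medium at 37 degrees C.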
# HepG2 viability – qHTS for Inhibitors of TGF-b: Cytotox Counterscreen; HepG2 CAGA-GFP viability, ATP luminescence, 18 h; Potency, µM (doses to about 46.1 µM), inactives show top-dose activity change, negative = cytotoxicity, most hits filed as cytotoxic; 0.76% of 410,000 active; AID 588856, 2011; further: potency means the concentration at half of the fitted maximal effect
#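 HepG2 CAGA-GFP cells (1000/well, DMEM with 1% FBS) received compound, then TGF-beta at 500 pg/mL final, and were incubated 18 hours at 37 degrees C. Viability was read by CellTiter-Glo luminescence. Media-only wells were set as complete cell-killing and DMSO as no toxicity.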
# TDP1 block – qHTS Assay for Inhibitors of Tyrosyl-DNA Phosphodiesterase (TDP1); 0.28% of 350,000 active; Potency, µM (titrated, usually from 130 µM), without a hit: at the highest dose activity change, negative = inhibition, most hits filed as inhibitors; AID 485290, 2010; recombinant TDP1, AlphaScreen DNA substrate cleavage; further: potency means the concentration at half of the fitted maximal effect; on the % scale 0 is the no-effect control and ±100 the full control effect; nearly all actives have a fitted effect of over 40% in size
# Target sequence (Q9NUW8 whole entry, looked up): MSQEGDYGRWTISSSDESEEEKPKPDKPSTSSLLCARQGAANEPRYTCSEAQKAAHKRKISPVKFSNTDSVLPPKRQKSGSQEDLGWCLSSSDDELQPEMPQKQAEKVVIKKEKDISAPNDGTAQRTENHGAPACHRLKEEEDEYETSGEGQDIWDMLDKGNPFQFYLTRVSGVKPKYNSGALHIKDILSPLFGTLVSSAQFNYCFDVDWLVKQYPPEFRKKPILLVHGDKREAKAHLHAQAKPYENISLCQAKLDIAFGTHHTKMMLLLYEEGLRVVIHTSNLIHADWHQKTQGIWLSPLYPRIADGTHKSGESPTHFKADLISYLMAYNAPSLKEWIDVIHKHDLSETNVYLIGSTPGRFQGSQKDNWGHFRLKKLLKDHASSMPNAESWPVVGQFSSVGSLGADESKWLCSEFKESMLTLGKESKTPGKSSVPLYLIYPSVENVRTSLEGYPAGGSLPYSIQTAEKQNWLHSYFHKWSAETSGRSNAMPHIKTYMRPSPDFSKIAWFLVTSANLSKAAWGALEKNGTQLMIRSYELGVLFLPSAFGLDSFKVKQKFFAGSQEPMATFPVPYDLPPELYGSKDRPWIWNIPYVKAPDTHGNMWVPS
#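 Here, a 5' biotin and 3' phosphotyrosine-FITC DNA oligonucleotide reports Tdp1 activity: intact substrate bridges AlphaScreen beads, while cleavage leaves a 3' phosphate and drops signal. All incubations at room temperature.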
# Active calls of the source: *; ? = inconclusive; / = not tested or not shown; [ ] = another dose, or the depositor's remark. The list is not random: actives were taken first. Their share in the collection is about 19%. Unless noted, the call rests on the fitted dose curve; in most records, active means well fitted curve in the direction sought with a large enough effect; inconclusive means small, poorly fitted or top-dose-only effect, or another doubt; inactive means no such curve, though single readings can be large; an effect the other way counts as inactive or inconclusive.
SMILES,IL-1B inflam inh,TDP1 cell CPT,TDP1 cell noCPT,TGFb inhibitor,HepG2 viability,TDP1 block
COc1ccc(N(CC(=O)Nc2cccc(C)c2)S(=O)(=O)c2ccc(C)cc2)cc1OC,9,-7%,-22%,-1%,-5%,3%
O=C1[C@H]2CCCC[C@H]2C(=O)N1CCCCN1CCN(c2nsc3ccccc23)CC1,-65*,21µM*,13µM*,?,-17%,2%
CC(=O)N1c2ccc(S(=O)(=O)NCC3CCC(C(=O)NC4CCC(C)CC4)CC3)cc2CC1C (configuration not stated),31,?,-24%,-5%,-14%,0%
CCOc1cc2[nH]c(=S)n(C(C)C)c(=O)c2cc1OCC,42,18µM*,?,-4%,-38%,7%
CC1CCN(c2ccc(S(=O)(=O)N3CCC(C)CC3)cc2N)CC1,17,21µM*,16µM*,?,-25%,4%
Cc1noc(C)c1COc1cccc(C(=O)OCC(=O)N2CC(=O)Nc3ccccc32)c1,83,0.58µM*,0.65µM*,-2%,-2%,4%
CCOc1ccc(N(C(=O)OC(C)(C)C)C(=O)c2ccc(O[Si](C)(C)C(C)(C)C)cc2)c(I)c1,/,/,/,-23%,-5%,9%
COc1ccc(C)cc1-n1c(SCC(=O)Nc2cc(C)on2)nc2ccccc2c1=O,10,10µM*,13µM*,-15%,-40%,5%
NC(CCc1ccccc1)c1csc(NC(=O)NCCc2ccccc2)n1 (configuration not stated),?,23µM*,?,?,-79%,/
COc1ccc2cc3c(N)nn(C(=O)c4ccccc4[N+](=O)[O-])c3nc2c1,/,2.6µM*,2.3µM*,2%,-30%,-1%
COc1ccc(-c2nc(NC(=O)C3=NN(c4cccc(C)c4)C(=O)CC3)sc2C)cc1,40,23µM*,?,-3%,8%,5%
CCNS(=O)(=O)c1ccc(NC(=S)N2CCc3ccccc32)cc1,-18,?,-19%,1%,-3%,5%[56.1 µM]
O=C(Nc1ccc(F)cc1)c1ccc2c(=O)n3c(nc2c1)CCCCC3,-14,?,16µM*,?,-19%,3%
CC(OC(=O)Cn1cc(C(F)(F)F)ccc1=O)C(=O)N(C)c1ccccc1 (configuration not stated),7,-17%,-1%,-10%,-2%,-1%
COC(=O)[C@]1(Cc2ccccc2)N[C@H](CN(C)C(=O)Nc2ccc(C)cc2)[C@@H]2C(=O)N(C)C(=O)[C@@H]21,34,2%,2%,7%,3%,0%
Cn1cccc1/C=N/NC(=O)c1cc2ccccc2cc1O,74,-27%,21µM*,?,-29%,1%
COc1ccccc1C(=O)C1CCCN(Cc2cn[nH]c2C2CCCCC2)C1 (configuration not stated),?,2%,?,-4%,-20%,/
CCS(=O)(=O)c1ncc(Cl)c(C(=O)NCc2ccc(OC)cc2)n1,/,1.6µM*,-100%,3.2µM*,5.6µM*,2%
COC(=O)c1ccccc1NC(=O)CSc1nc(=O)cc(N)n1-c1ccccc1,/,8%,-18%,-4%,-13%,/
Fc1ccc(Nc2nnc(C(F)(F)F)s2)cc1,-69*,-13%,-27%,4%,-2%,4%
CCSc1nsc(NC(=O)Nc2ccccc2F)n1,-93*,18µM*,16µM*,?,-39%,/
O=C(CSc1ccc([N+](=O)[O-])cc1)Nc1cccc(S(=O)(=O)Nc2ccccc2F)c1,18,9.2µM*,?,?,-4%,5%
CC(=O)c1ccc(OC2(C)CCN(Cc3cccn3-c3nccs3)C2)cc1 (configuration not stated),-6,?,?,?,-28%,/
O=C(N/N=C/c1cccc(F)c1)c1cc(-c2ccco2)nc2ccccc12,29,15µM*,10µM*,0%,-27%,/
COc1ccc2c(c1)Sc1ccccc1N2CCN(C)C,?,?,-23%,23%,-45%,5%
SMILES,IL-1B inflam inh,TDP1 cell CPT,TDP1 cell noCPT,TGFb inhibitor,HepG2 viability,TDP1 block
COc1cccc(NC(=O)CCc2c(C)nc3c4cccnc4nn3c2C)c1,/,?,18µM*,-8%,11%,6%
COc1ccc(NC(=O)COc2ccc(S(=O)(=O)NC3CCCCC3)cc2)cc1OC,/,?,21µM*,?,-32%,0%
COc1ccc(C)cc1-n1c(SCC(=O)Nc2cc(C)on2)nc2sc(C)c(C)c2c1=O,-10,12µM*,8.2µM*,1%,2%,2%
CN(C)c1ccc(N=Cc2ccco2)cc1,1,8.2µM*,5.2µM*,-29%,-50%,1%
CCCN(CC(=O)Nc1ccc(NC(C)=O)cc1)CC(=O)Nc1ccc(F)c(F)c1F,12,-24%,?,27%,7%,1%
CN1CCN(S(=O)(=O)c2ccc(NCc3ccc4c(c3)OCO4)nc2)CC1,-3,-10%,11%,0%,2%,6%
CCOc1ccccc1CNC(=O)c1ccc(Cn2c(=O)c3cccn3c3cccnc32)cc1,/,-21%,0%,-8%,-23%,-5%
c1cncc(OC2CCN(Cc3ccc4c(c3)CN(Cc3ccc5c(c3)CCO5)CCO4)CC2)c1,/,-9%[9.04 µM],18µM*,/,/,/
CCOC(=O)c1ccc(NC(=O)c2cccc(S(=O)(=O)N3CCN(C(C)=O)CC3)c2)cc1,45,?,13µM*,0%,-10%,/
O=C(NC1CCCCC1)C1c2ccccc2C(=O)N1Cc1ccc2c(c1)OCO2 (configuration not stated),-13,-2%,1%,-32%,-18%,-3%
CCC1CCCCN1CCCNC(=O)CSc1nc2nc(C)c(Cc3ccccc3)c(C)n2n1 (configuration not stated),-67*,0%,-14%,17%,-10%,4%[0.0935 µM]
